We go through 17 molecules from PubChem BioAssay.

A short description of test [1]: antimalarial activity against Dd2 strain (AID 2302;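 active means growth inhibition above 50% at the single 2 µM test dose, taken to imply half-maximal potency below 2 µM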;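 further: 0% = DMSO untreated growth and 100% = chloroquine plus artemisinin killed control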). Conditions: P. falciparum Dd2 in RBCs, LDH growth readout, 72 h; at 2 µM; stronger effect = higher value.
The nature of test [2]: human hepatoma cell viability loss – ATP luminescence, cytotoxicity control for P. falciparum antimalarial project, primary screen (AID 2303;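 active means inhibition above 50%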;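 further: 0% = DMSO wells and 100% = digitonin-killed cells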). The settings on record: HepG2 viability, 24-48 h, at 10 µM, stronger effect = higher value.
For test [3], the target named is L-lactate dehydrogenase (Plasmodium falciparum (isolate CDC / Honduras)) (UniProt Q27743). In words: PfLDH activity inhibition – cell lysate, 3D7 strain, counter-screen for P. falciparum growth inhibition project (AID 2304).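 Further: 0% = vehicle and 100% = reference inhibitor.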 The settings on record: P. falciparum 3D7 crude extract, LDH APAD/NBT absorbance; at 2 µM; stronger effect = higher value. Background: The purpose of a counterscreen is to sort out artefacts and off-target activity.
Sequence of L-lactate dehydrogenase (Plasmodium falciparum (isolate CDC / Honduras)) (Q27743 whole entry, looked up): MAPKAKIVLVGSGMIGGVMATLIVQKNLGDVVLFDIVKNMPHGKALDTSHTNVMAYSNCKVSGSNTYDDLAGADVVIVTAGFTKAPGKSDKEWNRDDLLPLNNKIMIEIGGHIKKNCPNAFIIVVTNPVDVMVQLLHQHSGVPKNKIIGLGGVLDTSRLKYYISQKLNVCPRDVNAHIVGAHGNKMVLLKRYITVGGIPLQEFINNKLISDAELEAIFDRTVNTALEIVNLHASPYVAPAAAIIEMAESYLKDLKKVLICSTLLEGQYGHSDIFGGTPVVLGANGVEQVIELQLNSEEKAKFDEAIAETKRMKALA

Test [4] can be described thus: inhibition of 3D7 malaria parasite growth – strain 3D7 (AID 2306).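 Further: 0% = DMSO wells and 100% = chloroquine plus artemisinin control wells.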 Conditions: P. falciparum 3D7 erythrocytic growth, LDH absorbance, 72 h; at 2 µM; stronger effect = higher value.
Test [5] in a line: viability loss in pontine glioma line – cell-based, SU-DIPG-XIII, MIPE5.0, CellTiter-Glo, qHTS, dose response (AID 1347064; cut-off not given, nearly all actives have AC50 up to about 23 µM;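 on AC50: cells exposed to compound for 48 hours before the viability read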). The settings on record: CellTiter-Glo ATP luminescence. (In general: In ATP-based viability assays light output follows the ATP content of the culture.)
Test [6] is described as follows: viability loss in pontine glioma line – cell-based, SU-DIPG-XXV, MIPE5.0, CellTiter-Glo, qHTS, dose response (AID 1347065; cut-off not given, nearly all actives have AC50 up to about 26 µM;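 further: cells exposed to compound for 48 hours before ATP readout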). The settings on record: CellTiter-Glo ATP luminescence.
Test [7] concerns Aerobactin synthetase IucA (Klebsiella pneumoniae). In words: inhibition of K. pneumoniae IucA enzyme – biochemical, Tocris library, absorbance (AID 1345561).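 Further: 100% = enzyme without compound and 0% = no enzyme.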 The settings on record: purified IucA enzyme assay, absorbance (OD) read-out; stronger effect = lower value;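 tested at 8 µM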.
Test [8] is described as follows: compounds altering HSF1 focus formation in cells – imaging, Selleck Cancer Library (AID 1347162; in the data active means plate-normalised HSF1 focus index below about 0.46). The settings on record: human cells, HSF1 nuclear foci imaging, at 10 µM; SSMD: measured here: HSF1 foci SSMD mean; cell count: measured here: cell number; plate-normalised HSF1 focus index: stronger effect = lower value.
The target in test [9] is ATP-dependent translocase ABCB1 (Homo sapiens) (UniProt P08183). In words: P-glycoprotein substrate transport blockade – cell-based (AID 377; in the data active means fluorescence slope change above about 50%). Conditions: MDR1-expressing cells, fluorescent substrate accumulation slope; stronger effect = higher value; concentration not given here.
Sequence of ATP-dependent translocase ABCB1 (Homo sapiens) (P08183 whole entry, looked up): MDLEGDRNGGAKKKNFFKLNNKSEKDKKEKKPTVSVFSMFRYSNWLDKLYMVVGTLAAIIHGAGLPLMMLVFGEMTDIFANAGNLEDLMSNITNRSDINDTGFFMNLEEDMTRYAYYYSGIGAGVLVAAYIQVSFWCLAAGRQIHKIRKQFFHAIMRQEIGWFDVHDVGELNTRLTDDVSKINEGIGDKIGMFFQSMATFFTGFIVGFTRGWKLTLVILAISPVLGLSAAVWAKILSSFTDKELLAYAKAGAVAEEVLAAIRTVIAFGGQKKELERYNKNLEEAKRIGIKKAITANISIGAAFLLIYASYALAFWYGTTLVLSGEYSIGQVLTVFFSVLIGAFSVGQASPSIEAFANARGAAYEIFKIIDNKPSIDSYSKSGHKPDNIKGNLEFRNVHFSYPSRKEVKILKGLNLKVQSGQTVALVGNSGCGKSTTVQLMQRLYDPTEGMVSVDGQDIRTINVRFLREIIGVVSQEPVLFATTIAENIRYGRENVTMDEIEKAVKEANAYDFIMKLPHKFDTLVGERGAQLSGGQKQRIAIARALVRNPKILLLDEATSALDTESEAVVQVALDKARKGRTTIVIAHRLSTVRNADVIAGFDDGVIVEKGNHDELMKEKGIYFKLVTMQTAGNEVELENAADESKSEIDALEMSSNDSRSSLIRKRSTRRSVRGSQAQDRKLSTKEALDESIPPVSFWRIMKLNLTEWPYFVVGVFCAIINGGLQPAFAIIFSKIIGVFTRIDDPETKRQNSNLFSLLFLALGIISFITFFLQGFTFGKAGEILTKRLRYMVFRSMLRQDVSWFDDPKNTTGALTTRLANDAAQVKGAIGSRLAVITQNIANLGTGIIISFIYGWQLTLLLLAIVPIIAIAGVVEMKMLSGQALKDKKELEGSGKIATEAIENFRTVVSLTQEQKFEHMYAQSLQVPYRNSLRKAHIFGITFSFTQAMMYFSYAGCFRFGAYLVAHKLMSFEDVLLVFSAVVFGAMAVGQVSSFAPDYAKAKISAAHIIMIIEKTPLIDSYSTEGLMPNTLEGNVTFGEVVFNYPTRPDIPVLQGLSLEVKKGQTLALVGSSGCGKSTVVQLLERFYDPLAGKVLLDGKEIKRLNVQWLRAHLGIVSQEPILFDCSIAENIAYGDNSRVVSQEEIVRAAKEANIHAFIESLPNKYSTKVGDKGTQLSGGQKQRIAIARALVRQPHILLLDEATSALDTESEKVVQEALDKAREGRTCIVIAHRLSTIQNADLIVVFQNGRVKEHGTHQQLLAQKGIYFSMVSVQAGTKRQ
Test [10] concerns Neuropilin-2 / VEGF-C interaction (human). The test can be described thus: small molecules blocking Neuropilin-2/VEGF-C interaction – biochemical, microplate binding format, z-score (AID 743281). The settings on record: microplate NRP2/VEGF-C binding assay; stronger effect = lower value.
Test [11] in a line: rescue of PC12 cells from polyQ htt toxicity – LDH release (AID 1610). Conditions: PC12 mutant huntingtin toxicity, final LDH at 4 uM, stronger effect = lower value. In general terms: Release of lactate dehydrogenase indicates damage to the cell membrane.
Test [12] can be described thus: chitosan synthesis blockers in C. neoformans – flow cytometry, Cibacron Brilliant Red staining (AID 1347148).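 Further: compound exposure lasted three days at 37 degrees C.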 Conditions: Cryptococcus neoformans chitosan, stronger effect = lower value; at 99.1 µM unless noted.

Inconclusive results are not listed. Calls of active or inactive are those of the source. Unless noted, how the calls were made is not given here.

For orientation: inhibition means the drop in the measured response relative to a control, in per cent. In general, AC50 refers to the concentration at which the activity in the assay is half-maximal. As for `CC[C@H]1CN2CCc3cc(OC)c(OC)cc3[C@@H]2C[C@@H]1C[C@H]1NCCc2cc(OC)c(OC)cc21`, the figures for the growth inhibition in test [1] and in test [4] were 99% (active) and 101% (active), respectively. Moreover, the inhibition is 43% (inactive) in test [2] and -3% (inactive) in [3]. In addition, the results for the AC50 in [5] and in [6] were 0.166 µM (active) and 0.417 µM (active), respectively.
By remaining activity is commonly meant the signal under treatment as a percentage of the control signal. As to `CC1=C(CC(=O)O)c2cc(F)ccc2/C1=C\c1ccc(S(C)=O)cc1` (stereo unspecified), the remaining activity in test [7] is 115% (inactive). Moreover, the outcome in test [6] was inactive.
Regarding `CCC(C)(C)C(=O)O[C@H]1C[C@@H](C)C=C2C=C[C@H](C)[C@H](CC[C@@H]3C[C@@H](O)CC(=O)O3)[C@H]21`, the remaining activity in test [7] is 114% (inactive). In test [8], the SSMD was found to be 1.41, the cell count stood at 7420 and the plate-normalised HSF1 focus index is 1.09 (inactive).
Consider `CCN(CC)CCCC(C)Nc1ccnc2cc(Cl)ccc12` (stereo unspecified), for which, in [9], the fluorescence slope change is -4.1% (inactive). Further, the figures for the growth inhibition in test [1] and in test [4] were 96% (active) and 100% (active), respectively. Further, the inhibition was 12% (inactive) in [2] and -1% (inactive) in [3]. Moreover, the molecule was called inactive in [5] and in test [6].
Consider `CN(C)CCCN1c2ccccc2CCc2ccc(Cl)cc21`, for which, in test [9], the fluorescence slope change is 179% (active). The remaining activity in test [7] is 96.8% (inactive). Besides, the call in test [5] was inactive.
As for `CC(=O)CC(c1ccccc1)c1c(O)c2ccccc2oc1=O` (stereo unspecified), the call in test [6] was inactive.
For `O=C(C1CCCCC1)N1CC(=O)N2CCc3ccccc3C2C1` (stereo unspecified), the call in test [5] and in test [6] was inactive.
In the case of `CCc1cc(C(N)=S)ccn1`, in test [6], the call was inactive.
For `O=C(O)c1cc(=O)c2c(OCC(O)COc3cccc4oc(C(=O)O)cc(=O)c34)cccc2o1`, in test [5], the call was inactive.
Consider `CCN(Cc1ccncc1)C(=O)C(CO)c1ccccc1` (stereo unspecified), for which the fluorescence slope change in test [9] was 82.5% (active). In addition, the remaining activity in test [7] is 104% (inactive).
On to `CCCc1nc2c(C)cc(-c3nc4ccccc4n3C)cc2n1Cc1ccc(-c2ccccc2C(=O)O)cc1`, for which the z-score in test [10] was -0.492 (inactive). Besides, the molecule was classed as inactive in test [5] and in [6].
In the case of `Oc1c(Cl)cc(Cl)c2cccnc12`, the half-maximal activity concentration (AC50) is 11.8 µM (active) in test [5] and 26.3 µM (active) in test [6].
With `OC(Cn1cncn1)(Cn1cncn1)c1ccc(F)cc1F`, the result in [5] and in [6] was inactive.
Consider `CC(C)C(=O)Nc1ccc([N+](=O)[O-])c(C(F)(F)F)c1`, for which the fluorescence slope change in [9] was 60.9% (active). For the same molecule, the normalised LDH release in [11] came out at 0.739. The call in [5] was inactive. In test [8], the SSMD turned out to be 1.17, the cell count came to 6660 and the plate-normalised HSF1 focus index was 1.06 (inactive).
As for `CC1=NS(=O)(=O)c2cc(Cl)ccc2N1`, in test [9], the fluorescence slope change is 82.3% (active). Besides, the z-score in [10] is -0.142 (inactive). Also, in [7], the remaining activity is 104% (inactive). Moreover, the fold fluorescence in test [12] was 4.83 [at 216.8 µM] (inactive).
Regarding `CC1=C(/C=C/C(C)=C/C=C/C(C)=C/C(=O)O)C(C)(C)CCC1`, the fluorescence slope change in test [9] is 101% (active). Also, the remaining activity in test [7] is 104% (inactive). Further, the fold fluorescence in test [12] was 4.11 [at 10 µM] (inactive).
Take `NNC(=O)c1ccncc1`: the fluorescence slope change in test [9] is 55.1% (active). Also, the result in test [6] was inactive.
